High-throughput results (PubChem BioAssay)
nsP2pro inh: inhibitors of chikungunya virus nsP2 protease; Q8JUX6; FRET peptide cleavage, nsP2pro, fluorescence 1 h; Potency, µM (titrated, usually from 24.9 µM), for inactives: top-dose activity change, negative = inhibition, most hits filed as inhibitors; 31,000 tested, 1.1% active; further: nearly all actives have a fitted effect of over 60% in size
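Purified recombinant nsP2pro (150 nM final) in 10 mM Tris-HCl pH 8.0 with 0.01% Tween 20 was preincubated 15 min at room temperature with compound (7 concentrations, up to 25 uM). FRET peptide 2 substrate (2.5 uM final) was then added; fluorescence was read after 1 h.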
CHIKV nsP2 cell: cell-based CHIKV nsP2 protease inhibition, secondary; shares compounds with nsP2pro inh; cell-based CHIKV nsP2 protease reporter assay; Potency, µM (doses to about 51.1 µM), for inactives: at the highest dose activity change, negative = inhibition, actives largely listed as inhibitors; 450 tested, 10% active; further: nearly all actives have a fitted effect of over 70% in size
NSP2 full ctr: full-length CHIKV NSP2 protease inhibition, selectivity. shares compounds with nsP2pro inh. Full-length CHIKV NSP2 protease enzymatic counterscreen. Potency, µM (series often up to 50.7 µM), without a hit: top-dose activity change, negative = inhibition, actives largely listed as inhibitors. 410 tested, 39% active; further: nearly all actives have a fitted effect of over 65% in size
Furin counter: selectivity counter-screen for CHIKV nsP2 protease inhibitors: human furin. shares compounds with nsP2pro inh. Recombinant human furin enzymatic counterscreen, fluorogenic substrate. Potency, µM (doses to about 50.6 µM), for the others: at the highest dose activity change, negative = inhibition, usual class: inhibitors. 410 tested, 6% active. AID 1964102
Target sequence (P09958 whole entry, looked up): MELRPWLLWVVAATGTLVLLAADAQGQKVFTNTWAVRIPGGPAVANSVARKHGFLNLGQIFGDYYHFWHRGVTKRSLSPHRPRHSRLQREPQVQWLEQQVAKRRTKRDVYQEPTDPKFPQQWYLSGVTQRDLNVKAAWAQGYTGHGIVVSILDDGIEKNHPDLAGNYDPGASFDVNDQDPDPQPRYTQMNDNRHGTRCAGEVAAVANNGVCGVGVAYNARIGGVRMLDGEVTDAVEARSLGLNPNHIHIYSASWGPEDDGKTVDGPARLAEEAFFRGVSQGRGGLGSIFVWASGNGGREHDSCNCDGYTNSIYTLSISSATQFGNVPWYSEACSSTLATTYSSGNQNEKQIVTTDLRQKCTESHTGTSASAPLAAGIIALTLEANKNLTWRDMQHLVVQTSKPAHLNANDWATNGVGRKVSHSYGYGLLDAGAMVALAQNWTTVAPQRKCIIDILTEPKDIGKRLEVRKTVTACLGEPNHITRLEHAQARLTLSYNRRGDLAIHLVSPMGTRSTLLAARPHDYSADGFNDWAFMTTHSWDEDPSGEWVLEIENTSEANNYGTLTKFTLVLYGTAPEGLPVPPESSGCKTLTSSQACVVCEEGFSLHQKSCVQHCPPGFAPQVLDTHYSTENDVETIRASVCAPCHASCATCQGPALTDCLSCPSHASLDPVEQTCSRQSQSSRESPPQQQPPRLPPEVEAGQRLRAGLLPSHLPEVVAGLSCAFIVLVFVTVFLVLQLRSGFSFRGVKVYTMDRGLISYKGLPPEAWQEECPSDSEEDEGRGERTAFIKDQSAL
NS23 peptide cs: nsP2pro inhibition on native NS2/3 peptide substrate. AID 1964103. Potency, µM (top dose mostly 51 µM), for the others: top-dose activity change, negative = inhibition, hits mostly inhibitors. shares compounds with nsP2pro inh. Purified CHIKV nsP2 protease, endogenous NS2/3 peptide cleavage. 410 tested, 34% active; further: nearly all actives have a fitted effect of over 55% in size
Papain cs: selectivity counter-screen for CHIKV nsP2 protease inhibitors: papain. Potency, µM (titrated, usually from 51 µM), for inactives: top-dose activity change, negative = inhibition, hits mostly inhibitors. purified papain protease activity, enzymatic inhibition. 410 tested, 5% active. shares compounds with nsP2pro inh
nsP2pro confirm: confirmation of CHIKV nsP2 protease inhibitors; shares compounds with nsP2pro inh; CHIKV nsP2 protease enzymatic activity, qHTS; Potency, µM (series often up to 25.5 µM), inactives show at the top dose activity change, negative = inhibition, actives largely listed as inhibitors; 410 tested, 43% active; further: nearly all actives have a fitted effect of over 75% in size
HCV NS3 4A cs: selectivity counter-screen for CHIKV nsP2 protease inhibitors: HCV NS3/4A; shares compounds with nsP2pro inh; HCV NS3/4A protease biochemical counterscreen; Potency, µM (top dose mostly 50.9 µM), usual class: inhibitors; 410 tested, 20% active; AID 1964106; further: nearly all actives have a fitted effect of over 55% in size
* marks the source's active call; other numbers are inactive results; i = inactive; ? = inconclusive; . = not tested or not shown; [ ] = remark or other dose. Many of the other results were omitted from the sample, so hits are more common in it than they were. The call rests on the fitted dose curve. On the % scale 0 is the no-effect control and ±100 the full control effect; potency means the concentration at half of the fitted maximal effect.

SMILES | nsP2pro inh | others
C[C@@H]1O[C@@H](O[C@H]2[C@@H](OC(=O)[C@]34CCC(C)(C)CC3C3=CCC5[C@@]6(C)C[C@H](O)[C@H](O[C@@H]7O[C@H](CO)[C@@H](O)[C@H](O)[C@H]7O[C@@H]7OC[C@@H](O)[C@H](O)[C@H]7O)[C@@](C)(C(=O)O)C6CC[C@@]5(C)[C@]3(C)CC4)OC[C@H](O)[C@@H]2O)[C@H](O)[C@H](O)[C@H]1O[C@@H]1OC[C@@H](O)[C@H](O)[C@H]1O (some centres undefined) | -9.3%[5.1 µM]
O=C(Nc1nc(-c2ccccc2)cs1)c1ccccc1Cl | i
COC(=O)C1=C(C)NC(C)=C(C(=O)OCCN2CCN(C(c3ccccc3)c3ccccc3)CC2)C1c1cccc([N+](=O)[O-])c1 (centres undefined) | 2.2%
CCOc1ccc(NC(=O)CCc2c(C)nc3c(c(C)nn3-c3ccccc3)c2C)cc1 | -18.1%
Cc1ccsc1CN(C)c1ncnc2ccc(-c3ccc(CO)o3)cc12 | 10µM* | CHIKV nsP2 cell=25.9µM*;NSP2 full ctr=?;Furin counter=-8.7%;NS23 peptide cs=?;Papain cs=-8.3%;nsP2pro confirm=2.8%;HCV NS3 4A cs=23.1µM*
Cc1nc(C2CCCN2Cc2ccc(-c3ccn[nH]3)o2)cs1 (centres undefined) | 8.91µM* | CHIKV nsP2 cell=13.7%;NSP2 full ctr=?;Furin counter=-3.0%;NS23 peptide cs=?;Papain cs=-5.6%;nsP2pro confirm=?;HCV NS3 4A cs=?
Cc1cc(C)cc(NC(=O)c2cnn(-c3ccc(C)c(C)c3)c2C2CCNCC2)c1 | -16.0%
Cc1cc2c(cc1S(=O)(=O)Nc1cc(C(F)(F)F)cc(C(F)(F)F)c1)OCC(=O)N2 | -15.6%
Cn1ccc2cc(-c3ccc4ncnc(NCc5cccs5)c4c3)ccc21 | -0.6%
O=C(O)/C=C/c1ccc(O[C@@H]2O[C@H](CO)[C@@H](O)[C@H](O)[C@H]2O)cc1 | -12.3%
O=C1O[C@H]([C@@H](O)CO)C(O)=C1O | -14.1%
Cc1cc(C(=O)NC[C@@H]2OC[C@@]3(C)[C@H]4CC[C@@H](O)[C@@H](CC(=O)N5CCCC5)[C@]4(C)CC[C@H]3O2)no1 | -1.9%
Cc1cccc(C(=O)Nc2cc3c(cc2N2CCCCC2)n(C)c(=O)c(=O)n3C)c1 | 11.1%
Clc1cccc(C2=NC(c3cccs3)=Nc3ccc(Br)cc3N2)c1 | -29.0%
COc1ccc2c(c1)Oc1nc(-c3ccc(C)cc3)nc(SCC(=O)Nc3cccc(C(=O)O)c3)c1C2 | i
Clc1ccc(Nc2nc3ccccc3c3nc(C4CCCCC4)[nH]c23)cc1Cl | -16.8%
C[C@@H]1C[C@@H](O)[C@@]23CO[C@]2(CO)CCC[C@@H]3[C@@]12C[C@@H](c1ccoc1)OC2=O | ? | CHIKV nsP2 cell=-6.5%[33.5 µM];NSP2 full ctr=-0.6%[33.5 µM];Furin counter=7.3%[33.5 µM];NS23 peptide cs=-5.4%[33.5 µM];Papain cs=-6.0%[33.5 µM];nsP2pro confirm=-20.9%[16.7 µM];HCV NS3 4A cs=i
C/C=C/C=C/C(O)=C1/C(=O)[C@]2(C)C(=O)[C@@](C)(O)[C@H]1[C@H]([C@@]1(C)OC(=O)C(C)=C1O)[C@H]2C(=O)CC/C=C/C | 2.3%[10 µM]
CC(=O)Oc1ccccc1C(=O)O | -8.2%
Cc1ccc(Cl)cc1N1CCN(Cc2nnc(-c3ccc4c(c3)OCO4)o2)CC1 | -23.4%
O=S(=O)(c1ccc2c(c1)OCCO2)N1CCN(S(=O)(=O)c2ccc(F)c(F)c2F)CC1 | -3.8%
CN(C)C[C@@H]1CN(C2CCOCC2)C[C@H]1NC(=O)Cc1ccccc1Cl | 3.3%
O=C(NCc1ccc(Cl)cc1)c1ccc2nnc(-c3cc[nH]c3)n2c1 | 3.0%
C=C(C)C(=O)O[C@H]1[C@H]2C(=C)C(=O)O[C@@H]2/C=C(\CO)CC/C=C(/C=O)[C@@H]1O | -12.1%
Cc1cncc2cccc(S(=O)(=O)N3CCCN(C(=O)CN)C[C@@H]3C)c12 | 11.9%
SMILES | nsP2pro inh | others
Nc1cc(-c2ccncc2)c[nH]c1=O | 3.51µM* | CHIKV nsP2 cell=3.4%;NSP2 full ctr=?;Furin counter=-7.4%;NS23 peptide cs=?;Papain cs=-11.6%;nsP2pro confirm=?;HCV NS3 4A cs=i
CC(=O)S[C@@H]1CC2=CC(=O)CC[C@]2(C)[C@H]2CC[C@@]3(C)[C@@H](CC[C@@]34CCC(=O)O4)[C@H]12 | 23.3%
C[C@@H]1C[C@H]2[C@@H]3CCC4=CC(=O)C=C[C@]4(C)[C@@]3(F)[C@@H](O)C[C@]2(C)[C@@]1(O)C(=O)CO | -4.9%
Cc1nc(CN2C[C@H](C(=O)N3CCN(c4ccccn4)CC3)C[C@@H]2c2ccc(F)cc2)cs1 | 1.2%
O=C1Nc2ccccc2CC12CCN(Cc1cccnc1)C2 (centres undefined) | -7.2%[39.2 µM]
Cc1ccc(NC(=O)Cn2c(N3CCN(c4ccccc4)CC3)nc(C)cc2=O)cc1 | 0.2%
C[C@@H](OC(=O)/C=C/c1ccc(O)cc1)C1=C[C@]2(C=C[C@@H]3C(C(=O)O)=CO[C@@H](O[C@@H]4O[C@H](CO[C@@H]5O[C@H](CO)[C@@H](O)[C@H](O)[C@H]5O)[C@@H](O)[C@H](O)[C@H]4O)[C@@H]32)OC1=O | 20.8%[10 µM]
Cc1ccc([S+](=O)([O-])NC2CCN(Cc3ccc(-c4ccsc4)cc3)C2)cc1 (centres undefined) | i
O=C(Nc1cccc(C(F)(F)F)c1)c1cc2nc(-c3ccco3)cc(C(F)(F)Cl)n2n1 | -2.1%
CC(=O)N1CCN(c2ccc(NCc3ccc(-c4ccc(Br)cc4)o3)cc2)CC1 | i
COc1ccc(-c2nc3c4ccccc4n(CC(=O)Nc4ccc(C(C)C)cc4)c(=O)n3n2)cc1 | -15.6%
C=C1C(=O)O[C@@H]2C(OC(=O)/C(C)=C\C)/C(C)=C\C(=O)/C=C(\C)C[C@H](O)[C@@H]12 (some centres undefined) | ? | CHIKV nsP2 cell=?;NSP2 full ctr=-11.2%[33.5 µM];Furin counter=-6.2%[33.5 µM];NS23 peptide cs=?;Papain cs=-11.9%[33.5 µM];nsP2pro confirm=-23.4%[16.7 µM];HCV NS3 4A cs=?
COc1ccccc1C(=O)Nc1cccc(NC(=O)c2cccc(C)c2)c1 | 7.9%
CN(C)C(=S)SSC(=S)N(C)C | 2.79µM* | CHIKV nsP2 cell=25.1µM*;NSP2 full ctr=9.19µM*;Furin counter=-11.0%;NS23 peptide cs=9.19µM*;Papain cs=-10.6%;nsP2pro confirm=1.59µM*;HCV NS3 4A cs=i
COc1ccc(CC(=O)Nc2sc3c(c2C(=O)Nc2ccccc2)CCCCC3)cc1 | -10.9%
Cn1nccc1-c1ccccc1Oc1ccc(S(=O)(=O)Nc2nccs2)cc1C#N | 26.2%
COc1ccccc1OC1(C(=O)O)CCN(c2ncnc(C)c2C)CC1 | 0.3%
